Test results taken from PubChem BioAssay (NCI).
About 79,000 compounds went through this panel and 15% of them were active in at least one assay; those are over-represented in the sample as a whole. The source made the active and inactive calls. Cut-off read from the data, not from the text of the source: active = growth inhibition above about 70%; inactive = the rest.

experiment: NCI Yeast Anticancer Drug Screen. Data for the rad50 strain (AID 155);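 note: 0% = growth of vehicle-only cultures of the same strain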; settings: S. cerevisiae rad50 strain growth inhibition; at 50.0 µM; active compounds read high
How it was run: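 Inhibition values express reduced yeast growth in compound-treated cultures relative to vehicle-treated controls.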

| Structure (SMILES) | growth inhibition |
| --- | --- |
| CCCc1nc(N)nc(C(=O)Nc2cccc(C(F)(F)F)c2)c1CC | -15.2% (inactive) |
| CCN(CC)CCOC(=O)c1noc2cc([N+](=O)[O-])ccc12 | 0.7% (inactive) |
| C#CCOC(=O)C(N)CS (stereo unspecified) | -6.95% (inactive) |
| COC(=O)c1cc(=O)[nH]c(=O)[nH]1 | -10.6% (inactive) |
| CC1(C)CC(=O)C(/C=N/C(N)=S)=C(O)C1 | -20.3% (inactive) |
| COc1ccc(/C=C/C(=O)O)cc1OC | -1.65% (inactive) |
| CCC(C(=O)NC1c2ccccc2Oc2ccccc21)c1ccccc1 (stereo unspecified) | -0.85% (inactive) |
| O=C(O)C(=Cc1cccc2ccc3ccccc3c12)C(=O)O | -8.7% (inactive) |
| CCC(=O)NN(C(C)=O)c1ccccc1 | 10.3% (inactive) |
| COC(=O)C1CSCN1 (stereo unspecified) | -23.9% (inactive) |
| COc1cc(CNC(=O)NCCCl)cc(OC)c1OC | -5.55% (inactive) |
| NC(=O)c1ccccc1NC(=O)C(=O)Cc1nc2ccccc2[nH]c1=O | -2.55% (inactive) |
| CCCOC(=O)/C=C(\Cl)C(=O)OCCC | -0.95% (inactive) |
| CC1(C)C2CC=C(CCO)C1C2 (stereo unspecified) | -2.85% (inactive) |
| CC(=O)N1Cc2ncnc(N)c2C1 | -12.3% (inactive) |
| CC(C)(C)NC(=O)Nc1nccs1 | 7.8% (inactive) |
| CCCCCc1cc[n+](CC(=O)c2ccccc2)cc1 | 4.45% (inactive) |
| Cn1c(N)c(N=O)c(=O)n(C)c1=O | -28.9% (inactive) |
| O=S(=O)(O)c1cc(N=Nc2cc(S(=O)(=O)O)c3ccccc3c2O)ccc1/C=C/c1ccc(N=Nc2cc(S(=O)(=O)O)c3ccccc3c2O)cc1S(=O)(=O)O | 34% (inactive) |
| Cc1ccc2c(ccc3ccccc32)n1 | 59.8% (inactive) |
| Cc1cc(Cl)nc(Nc2ccccc2)n1 | 13.1% (inactive) |
